KB-V1 MDR tox: KB-V1 MDR subline cytotoxicity. AID 1347076. Potency, µM (doses to about 46.1 µM), actives largely listed as cytotoxic. 3.4% of 400,000 active. KB-V1 MDR cells viability, CellTiter-Glo, 72 h; further: potency means the concentration at half of the fitted maximal effect; nearly all actives have a fitted effect of over 60% in size
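Potencies derive from concentration-effect curves fitted to normalized luminescence (CellTiter-Glo) of KB-V1 cells treated for 72 h at 37 degrees C in phenol-red-free DMEM containing 10% FBS.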
HT1080 IDH1KD tx: toxicity to HT-1080 IDH1 knockdown cells (counter line) | HT-1080 IDH1 knockdown viability, ATP luminescence, 48 h | Potency, µM (highest dose often 46.1 µM), inactives show at the top dose activity, negative = toxicity, most hits filed as cytotoxic | 2% of 360,000 active;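 further: potency means the concentration at half of the fitted maximal effect; 0% = DMSO wells and -100% = cell-free medium wells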
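Using the IDH1-knockdown HT-1080 line run in the same batch and compound series as the NT line, viability after 48 h at 37 °C was determined by CellTiter-Glo luminescence and expressed as % activity.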
IL-1B inflam inh: inhibitors of inflammasome signaling (IL-1 beta secretion); AID 743279; 4.7% of 360,000 active; activity change, % at 57.5 µM; THP-1 LPS/ATP IL-1B secretion, AlphaLISA, 16 h; hits give low values; in the data active means activity change below about -50%; inconclusive means mostly about -30% to -49%
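Secreted IL-1B measured by AlphaLISA bead assay after 16 h compound exposure of THP-1 cells; compounds (final up to 57.5 uM) added 1 h before LPS (250 ng/mL) and ATP (1.25 mM) stimulation; lower signal means less secretion.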
HT1080NT lethal: kills 2HG-producing HT-1080-NT fibrosarcoma cells; Potency, µM (doses to about 46.1 µM), without a hit: top-dose activity, negative = less viability, most hits filed as cytotoxic; 1.6% of 360,000 active; HT-1080-NT fibrosarcoma viability, CellTiter-Glo ATP luminescence, 48 h; AID 686970;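 further: NT is the 2HG producing partner of a matched IDH1 knockdown line; potency means the concentration at half of the fitted maximal effect; 0% = DMSO-treated cells and -100% = media-only wells without cells; nearly all actives have a fitted effect of over 55% in size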
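Fibrosarcoma NT cells, 750 per well in 5% FBS RPMI, were exposed to compound for 48 hours. Viability: CellTiter-Glo luminescence.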
KB-3-1 cytotox: kills parental KB-3-1 adenocarcinoma cells; 1.4% of 400,000 active; KB-3-1 viability, CellTiter-Glo ATP luminescence, 72 h; Potency, µM (series often up to 46.1 µM), actives largely listed as cytotoxic; further: potency means the concentration at half of the fitted maximal effect; nearly all actives have a fitted effect of over 60% in size
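KB-3-1 cells, DMEM (no phenol red) + 10% FBS; compound by pin transfer, 72 h, 37 °C. Readout: CellTiter-Glo luminescence after 10 min. Data normalized, curve-fitted.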
The depositor's hits bear a star; i = inactive; ? = inconclusive; nt = not tested or not shown; [ ] = dose if it differs, or a comment. A selection: hits, their analogues and other compounds. The true share with any hit is near 8.8%. Unless noted, the call rests on the fitted dose curve; in most records, active means well fitted curve in the direction sought with a large enough effect; inconclusive means small, poorly fitted or top-dose-only effect, or another doubt; inactive means no such curve, though single readings can be large; an effect the other way counts as inactive or inconclusive. Unless noted, on the % scale 0 is the no-effect control and ±100 the full control effect.

SMILES	KB-V1 MDR tox	HT1080 IDH1KD tx	IL-1B inflam inh	HT1080NT lethal	KB-3-1 cytotox
COc1ccccc1N(C)C	i	nt	nt	nt	i
CC1(Cc2ccc(F)c(Cl)c2)C(=O)Nc2c(Cl)cccc21 (stereo not given)	?	?	25	-20%	i
COc1ccc(NC(=O)c2cc(C3CCCCN3S(=O)(=O)Cc3ccccc3)on2)cn1 (stereo not given)	i	-5%	-5	6%	i
c1ccc(CN2CCC3CC2c2cc(N4CCCCC4)ccc23)cc1 (stereo not given)	i	5%	27	9%	i
O=C(CC1C(=O)NCCN1CC1CCCCC1)NCc1cc(F)ccc1F (stereo not given)	i	-8%	-11	-5%	i
Cc1ccc2nc(NC(=O)C3CCN(C(=O)c4ccc(F)cc4)CC3)sc2c1	?	-2%	-8	-2%	?
CCCCN1C(=O)/C(=C/C=C2/CC(C)(C)CN2C)SC1=S	i	-7%	-59*	-3%	i
O=C(c1ccc(-c2ccc([N+](=O)[O-])cc2)o1)N1CCCC(C(F)(F)F)C1 (stereo not given)	i	-1%	-53*	-3%	i
CCOC(=O)c1c(NC(=O)C2=C(C)NC(=S)NC2c2ccc(C)cc2)sc(C)c1C (stereo not given)	21µM*	-30%	-76*	?	?
CCC(Sc1nnnn1-c1ccccc1)C(=O)NC(C)c1ccccc1 (stereo not given)	5.8µM*	8%	-5	1%	i
Cc1c(C(=O)NCCSCc2ccccc2)cccc1[N+](=O)[O-]	i	-3%	-57*	0%	i
O=C(NC1CCCCC1)C(c1ccc2ncccc2c1)N(Cc1ccccc1)C(=O)c1ccc2c(c1)OCCO2 (stereo not given)	i	-1%[9.24 µM]	-55*	?	i
CC(C)(C)SCCNC(=O)c1ccccc1	i	13%	-11	16%	i
NC(=O)COC(=O)c1c2c(nc3ccccc13)CCCCC2	?	-3%	-11	0%	i
O=C(c1ccc([N+](=O)[O-])cc1Cl)N1CCN(c2ccccn2)CC1	i	-2%	30	-2%	i
Cc1nnc(SCC(=O)N(C)CC(=O)Nc2ccc(F)cc2)n1Cc1ccccc1	i	5%	19	6%	i
COc1cccc(CNC(=O)c2c(O)nc3ccccn3c2=O)c1	23µM*	nt	nt	nt	i
CC(OC(=O)c1ccc(S(C)(=O)=O)c([N+](=O)[O-])c1)C(=O)NC1C2CC3CC(C2)CC1C3 (stereo not given)	?	nt	nt	nt	i
CCCCNc1c(-c2cccc(SC(C)CC)c2)nc2ccc(Cl)cn12 (stereo not given)	?	-13%	-2	0%	?
CCOc1ccc2[nH]c(C(=O)N/N=C/c3cc(OC)c(OC)c(OC)c3)cc2c1	i	-6%	-79*	1%	i
Cc1ccc(-n2c(O)c(/C=N/Nc3ccc(S(=O)(=O)N4CCOCC4)cc3[N+](=O)[O-])c3ccccc3c2=O)c(C)c1	?	?	-65*	12µM*	i
C=C1C(=O)O[C@@H]2[C@H]1[C@@H](OC(=O)/C(C)=C/C)C/C(C)=C\C(=O)/C=C(\C)[C@@H]2O	?	?	-102*	?	2.9µM*
CC(Oc1cccc(Cl)c1)C(=O)Nc1ccc(S(=O)(=O)N(C)C2CCN(C)CC2)cc1 (stereo not given)	23µM*	-7%	-57*	-1%	i
O=C(NCc1cccnc1)/C(=C/c1ccc(Cl)cc1)NC(=O)c1ccccc1	i	9%	-4	0%	i
O=C1S/C(=C\C=C\c2ccco2)C(=O)N1c1ccccc1	i	?	-78*	?	i
SMILES	KB-V1 MDR tox	HT1080 IDH1KD tx	IL-1B inflam inh	HT1080NT lethal	KB-3-1 cytotox
COc1cc2sc3ccc(-c4ccc5[nH]ccc5c4)cc3c(=O)c2cc1OC	?	-10%	-16	12%	i
COc1ccccc1COc1cccn2c(N(C)C(=O)CCC3CCCC3)c(C)nc12	i	?	-21	?	i
CCn1c(=N)n(CC(=O)C(C)(C)C)c2ccccc21	i	7.9µM*	-6	7.1µM*	i
CC(C)Sc1nc2ccccc2n1CC(=O)NCc1ccc2c(c1)OCO2	15µM*	-5%	-5	9%	i
COc1ccc(CN=Cc2[nH]c3ccc(Br)c(Cl)c3c2O)cc1	i	10µM*	29	?	i
CC(C)c1ccc(-n2cccc2/C=C2/C(=N)N3C=CSC3=NC2=O)cc1	21µM*	?	1	-22%	?
CN(CC(=O)Nc1ccc(F)cc1)C(=O)c1cn(-c2ccccc2)nc1-c1cccs1	i	-2%	-60*	-10%	i
COC(=O)c1ccccc1NC(=O)C1CCCN(C(=O)c2cnn(-c3ccc(F)cc3)c2-n2cccc2)C1 (stereo not given)	18µM*	nt	nt	nt	?
CSCCC(C(=O)Nc1c(C)cccc1C)n1c(-c2cc(C)cs2)nc2ccccc21 (stereo not given)	i	-1%	-11	0%	i
CC1=CSC2=NC(=O)/C(=C\c3cccn3-c3ccccc3)C(=N)N12	?	17%	-2	0%	i
Cc1cc(C(=O)NCc2cccnc2)no1	i	0%	26	8%	i
CCn1c(=O)n(C)c2c(=O)n(C)c(=O)n(C)c21	i	1%	14	-2%	i
CCOC(=O)N1CCN(C(=O)C[C@@H]2C[C@@]3(C(=O)OC)CCCCC=C3N(Cc3cccc4ccccc34)C2=O)CC1	i	-22%	-10	-7%	?
O=C1c2cccc3cccc(c23)C(=O)N1CCN1CCN(CC(O)COc2ccc3ccccc3c2)CC1 (stereo not given)	?	?	-2	?	?
CC1(C)Cc2nc3oc4c(N(CCO)Cc5ccccc5)ncnc4c3cc2CO1	15µM*	-6%	-19	-19%	i
CNC(=S)N(CCc1c(C)[nH]c2ccc(C)cc12)Cc1ccco1	i	-2%	25	-5%	i
CCOc1cc(/C=N\NC(N)=O)cc(Br)c1OC(C)C	12µM*	-10%	0	-6%	7.3µM*
COc1cccc(C2(C)NC(=O)N(CC(=O)c3cc(C)n(C4CC4)c3C)C2=O)c1 (stereo not given)	16µM*	-5%	0	-2%	i
C=CCc1cc(Cl)ccc1OCCOCCNC(C)CC (stereo not given)	i	?	-78*	16µM*	i
Cc1ccc(S(=O)(=O)N(Cc2ccccc2)c2ccccc2C(=O)NCc2cccnc2)cc1	23µM*	3%	9	14%	?
COc1cccc(/C=N/NC(=O)C(=O)N/N=C/c2cccc(OC)c2O)c1O	i	6%	154	-8%	?
C(#CSCc1ccccc1)SCc1ccccc1	i	10%	-30	14%	i

Screening data: PubChem BioAssay, National Center for Advancing Translational Sciences (NCATS)
